# Reference: PubChem BioAssay (Tox21)
# Records with an inconclusive call do not appear. A call without a number means that no potency is given here. Active and inactive are the calls of the source. Unless noted, the call rests on the fitted dose curve; in most records, active means well fitted curve in the direction sought with a large enough effect in the repeat runs; inconclusive means weak or mixed curves; inactive means no such curve, though single readings can be large; an effect the other way counts as inactive or inconclusive.
# Key:
# [1] = qHTS assay to identify small molecule agonists of the peroxisome proliferator-activated receptor delta (PPARd) signaling pathway - cell viability counter screen (AID 743211); further: nearly all actives have a fitted effect of over 55% in size; further: potency means the concentration at half of the fitted maximal effect
# Outline: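 In the same wells used for beta-lactamase reporter measurement, cytotoxicity is scored by CellTiter-Glo. HEK293H PPARd-bla cells receive compound for 17 h at 37C following a 5 h settling period.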
# [2] = molecular target: Peroxisome proliferator-activated receptor delta (Homo sapiens) (UniProt Q03181); assay: qHTS assay to identify small molecule agonists of the peroxisome proliferator-activated receptor delta (PPARd) signaling pathway (AID 743212; calls by dose curve;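 further: HEK293H cells with PPARd UAS beta-lactamase reporter GeneBLAzer system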)
# Outline: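 Beta-lactamase reporter read by fluorescence (LiveBLAzer B/G FRET, 2 h, room temperature). Test agents, in DMSO, incubated at 37 C with PPARd-bla HEK293H cells.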
# [3] = molecular target: Peroxisome proliferator-activated receptor delta (Homo sapiens) (UniProt Q03181); assay: qHTS assay to identify small molecule antagonists of the peroxisome proliferator-activated receptor delta (PPARd) signaling pathway (AID 743215; active means well fitted inhibition curve with a large enough effect in the signal ratio in the repeat runs, not every such curve was filed as active; the % refers to the signal ratio; further: potency means the concentration at half of the fitted maximal effect)
# Outline: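 Agonist L165041 (300 nM final) added with compound to PPARd-bla HEK293H UAS-bla reporter cells; 17 h incubation at 37 C. Read-out: LiveBLAzer FRET substrate, 2 h at room temperature, fluorescence intensity.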
# [4] = qHTS assay to identify small molecule antagonists of the farnesoid-X-receptor (FXR) signaling pathway - cell viability counter screen (AID 743221; active means well fitted cell-killing curve with a large enough effect in the repeat runs, not every such curve was filed as active; further: nearly all actives have a fitted effect of over 50% in size)
# Outline: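 Here viability was scored by luminescence after CellTiter-Glo addition to wells already read for beta-lactamase. Prior treatment: compound plus CDCA (50 uM final), 16 h, 37 C, HEK 293T FXR-bla cells.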
# [5] = qHTS assay to identify small molecule antagonists of the peroxisome proliferator-activated receptor delta (PPARd) signaling pathway - cell viability counter screen (AID 743213); further: nearly all actives have a fitted effect of over 50% in size
# Outline: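 Agonist-stimulated (L165041, 300 nM final) HEK293H PPARd UAS-bla cells are exposed to compounds for 17 h at 37 C, and ATP-based luminescence (CellTiter-Glo) from the same wells reports cytotoxicity.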
# [6] = molecular target: Bile acid receptor (Homo sapiens) (UniProt Q96RI1); assay: qHTS assay to identify small molecule antagonists of the farnesoid-X-receptor (FXR) signaling pathway (AID 743217; active means well fitted inhibition curve with a large enough effect in the signal ratio in the repeat runs, not every such curve was filed as active; the % refers to the signal ratio; further: potency means the concentration at half of the fitted maximal effect)
# Outline: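 Antagonist mode: chenodeoxycholic acid at 50 uM final stimulates a UAS-driven beta-lactamase reporter in HEK 293T FXR-bla cells during 16 h, 37C compound exposure. Read-out is FRET substrate fluorescence after 2 h at room temperature.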
# [7] = qHTS assay to identify small molecule agonists of the farnesoid-X-receptor (FXR) signaling pathway - cell viability counter screen (AID 743218); further: nearly all actives have a fitted effect of over 45% in size
# Outline: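 Viability counter screen in the same wells: CellTiter-Glo luminescence, 30 min room-temperature incubation, measured after the beta-lactamase read. Cells were GeneBLAzer FXR-UAS-bla HEK 293T, compound-treated 16 h at 37C.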
# [8] = molecular target: Bile acid receptor (Homo sapiens) (UniProt Q96RI1); assay: qHTS assay to identify small molecule agonists of the farnesoid-X-receptor (FXR) signaling pathway (AID 743220; active means well fitted activation curve with a large enough effect in the signal ratio in the repeat runs, not every such curve was filed as active; the % refers to the signal ratio)
# Outline: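 FXR-UAS-bla HEK 293T cells carrying a UAS-driven beta-lactamase reporter were plated for 5 h at 37C/5% CO2, then exposed to DMSO-dissolved Tox21 10K compounds for 16 h at 37C. A LiveBLAzer B/G FRET substrate was loaded for 2 h at room temperature before fluorescence reading.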
# [9] = molecular target: Vitamin D3 receptor (Homo sapiens) (UniProt P11473); assay: qHTS assay to identify small molecule antagonists of the vitamin D receptor (VDR) signaling pathway (AID 743223; active means well fitted inhibition curve with a large enough effect in the signal ratio in the repeat runs, not every such curve was filed as active; the % refers to the signal ratio)
# Outline: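 Inhibition of agonist-driven VDR signalling is scored in VDR-bla cells: 3 nM final 1alpha,25-dihydroxyvitamin D3 plus compound, 16 h at 37C, then beta-lactamase detection by FRET substrate fluorescence after 2 h.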
# [10] = molecular target: Vitamin D3 receptor (Homo sapiens) (UniProt P11473); assay: qHTS assay to identify small molecule agonists of the vitamin D receptor (VDR) signaling pathway (AID 743222; calls by dose curve)
# Outline: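 Agonist mode, beta-lactamase reporter: fluorescence from LiveBLAzer B/G FRET substrate (2 h, room temperature) read after 16 h compound treatment at 37 C of VDR-bla cells, which were pre-incubated 4 h after seeding.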
# Vitamin D3 receptor (Homo sapiens), sequence (P11473 whole entry, looked up): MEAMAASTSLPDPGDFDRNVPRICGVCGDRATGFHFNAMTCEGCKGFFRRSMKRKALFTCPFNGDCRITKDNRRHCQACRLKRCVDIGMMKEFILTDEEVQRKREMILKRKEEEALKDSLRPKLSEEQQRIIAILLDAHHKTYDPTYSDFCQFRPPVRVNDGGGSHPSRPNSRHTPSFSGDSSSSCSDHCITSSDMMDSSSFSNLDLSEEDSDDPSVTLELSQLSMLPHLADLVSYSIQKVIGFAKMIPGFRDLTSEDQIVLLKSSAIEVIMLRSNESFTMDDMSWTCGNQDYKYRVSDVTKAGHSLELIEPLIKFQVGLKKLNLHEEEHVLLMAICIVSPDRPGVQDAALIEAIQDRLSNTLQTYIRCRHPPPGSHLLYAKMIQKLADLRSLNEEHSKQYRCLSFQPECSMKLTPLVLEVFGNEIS
# Bile acid receptor (Homo sapiens), sequence (Q96RI1 whole entry, looked up): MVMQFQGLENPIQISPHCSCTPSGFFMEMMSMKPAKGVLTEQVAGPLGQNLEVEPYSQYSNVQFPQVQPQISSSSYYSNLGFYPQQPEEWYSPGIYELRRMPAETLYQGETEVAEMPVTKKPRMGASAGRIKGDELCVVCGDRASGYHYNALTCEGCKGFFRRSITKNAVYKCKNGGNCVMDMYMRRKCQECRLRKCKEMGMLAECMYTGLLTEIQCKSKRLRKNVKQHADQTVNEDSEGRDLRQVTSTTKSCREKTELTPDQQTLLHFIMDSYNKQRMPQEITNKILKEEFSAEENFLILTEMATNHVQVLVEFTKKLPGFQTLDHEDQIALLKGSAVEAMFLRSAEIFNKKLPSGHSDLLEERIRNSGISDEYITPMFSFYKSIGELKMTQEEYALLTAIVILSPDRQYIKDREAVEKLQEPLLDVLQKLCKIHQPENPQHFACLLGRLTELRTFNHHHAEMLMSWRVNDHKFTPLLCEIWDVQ
# Peroxisome proliferator-activated receptor delta (Homo sapiens), sequence (Q03181 whole entry, looked up): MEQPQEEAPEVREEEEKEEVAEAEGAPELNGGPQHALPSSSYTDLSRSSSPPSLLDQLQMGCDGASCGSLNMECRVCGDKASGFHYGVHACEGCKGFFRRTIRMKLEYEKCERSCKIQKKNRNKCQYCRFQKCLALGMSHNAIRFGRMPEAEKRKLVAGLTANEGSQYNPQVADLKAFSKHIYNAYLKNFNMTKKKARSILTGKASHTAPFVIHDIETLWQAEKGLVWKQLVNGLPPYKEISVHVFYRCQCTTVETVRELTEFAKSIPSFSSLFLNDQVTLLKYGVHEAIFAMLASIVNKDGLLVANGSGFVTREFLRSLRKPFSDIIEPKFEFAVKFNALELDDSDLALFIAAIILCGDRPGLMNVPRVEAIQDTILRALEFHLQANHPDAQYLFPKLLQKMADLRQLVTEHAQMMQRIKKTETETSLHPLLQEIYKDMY
SMILES,Potency [1],Potency [2],Potency [3],Potency [4],Potency [5],Potency [6],Potency [7],Potency [8],outcome [9],outcome [10]
CN1CCN(c2c(F)cc3c(=O)c(C(=O)O)cn4c3c2OCN4C)CC1,inactive,inactive,inactive,inactive,–,–,–,–,–,–
CC(N)CN (centres undefined),inactive,inactive,–,–,inactive,inactive,inactive,inactive,inactive,–
CCC(C)(O)CCC=C(C)C (centres undefined),inactive,inactive,inactive,inactive,inactive,–,inactive,–,inactive,–
Brc1cc(-c2ccc(Br)c(Br)c2Br)cc(Br)c1Br,inactive,inactive,inactive,inactive,inactive,–,–,–,inactive,inactive
OCC1CC=CCC1 (centres undefined),inactive,inactive,inactive,inactive,inactive,–,–,–,inactive,inactive
CCOC(=O)CC(=O)C(=O)OCC,inactive,inactive,–,inactive,inactive,inactive,inactive,inactive,–,inactive
Nc1nc(Cl)nc2c1ncn2[C@@H]1O[C@H](CO)[C@@H](O)[C@@H]1F,inactive,inactive,–,inactive,inactive,–,inactive,inactive,–,inactive
NC(=O)Nc1ccc(Cl)cc1,inactive,inactive,–,inactive,inactive,–,inactive,–,inactive,–
O=S(=O)(c1ccccc1)c1ccc(Cl)cc1,inactive,inactive,inactive,–,inactive,–,inactive,–,inactive,inactive
CCn1nc(C)c2c1C(=O)NCC(c1ccc(O)cc1)=N2,inactive,inactive,–,inactive,inactive,–,inactive,–,–,inactive
CO[Si](C)(OC)OC,inactive,inactive,–,inactive,inactive,–,inactive,inactive,inactive,inactive
Oc1ccc(Nc2ccccc2)cc1,inactive,inactive,–,–,–,inactive,–,–,–,–
COc1ccc([C@@H]2Sc3ccccc3NC(=O)[C@@H]2O)cc1,inactive,inactive,inactive,inactive,–,–,inactive,inactive,–,inactive
CCn1cc(C(=O)O)c(=O)c2cc(F)c(N3CCNCC3)nc21,inactive,inactive,inactive,inactive,inactive,–,inactive,–,inactive,–
CC(=N\O)/C(C)=N/O,inactive,inactive,–,–,inactive,–,–,–,inactive,inactive
CCOc1cc(N)c(Cl)cc1C(=O)NCC1CN(Cc2ccc(F)cc2)CCO1 (centres undefined),inactive,inactive,inactive,inactive,inactive,–,–,inactive,inactive,inactive

SMILES,Potency [1],Potency [2],Potency [3],Potency [4],Potency [5],Potency [6],Potency [7],Potency [8],outcome [9],outcome [10]
CO[C@@]12[C@H](COC(N)=O)C3=C(C(=O)C(C)=C(N)C3=O)N1C[C@@H]1N[C@@H]12,inactive,inactive,–,inactive,inactive,–,inactive,inactive,–,–
CN1C(=O)CC(C)(c2ccccc2)C1=O (centres undefined),inactive,inactive,–,inactive,inactive,–,inactive,–,inactive,inactive
CC(Cl)C(Cl)Cl (centres undefined),inactive,inactive,inactive,–,inactive,–,inactive,–,inactive,inactive
CCCCCCCCCCCC[N+](C)(C)CC(=O)[O-],15.5 µM (active),inactive,inactive,–,–,inactive,–,inactive,inactive,–
CC(C)C(OC(=O)c1ccccc1)C(C)(C)COC(=O)c1ccccc1 (centres undefined),inactive,inactive,inactive,–,inactive,–,inactive,–,inactive,–
CCCCC(CC)C(=O)OCCOCCOCCOCCOC(=O)C(CC)CCCC (centres undefined),inactive,inactive,–,inactive,inactive,inactive,–,inactive,inactive,inactive
CC(=O)OCC(=O)[C@H]1CC[C@H]2[C@@H]3CCC4=CC(=O)CC[C@]4(C)[C@H]3CC[C@]12C,inactive,inactive,–,inactive,inactive,inactive,inactive,inactive,inactive,inactive
O=C(O)c1c(O)c(-c2ccccc2)nc2ccccc12,inactive,inactive,–,inactive,inactive,16.8 µM (active),–,inactive,inactive,inactive
CCCCN(CCCC)C(=S)SSC(=S)N(CCCC)CCCC,inactive,inactive,21.7 µM (active),inactive,–,–,–,–,inactive,–
CCC(Cc1ccccc1)(C(=O)c1ccc(N2CCOCC2)cc1)N(C)C (centres undefined),inactive,inactive,inactive,inactive,inactive,–,–,inactive,–,inactive
O=C(OCCOCCO)c1ccccc1Nc1cccc(C(F)(F)F)c1,inactive,inactive,inactive,–,inactive,–,–,–,inactive,inactive
CCCCC(CC)COC(=O)COc1ccc(Cl)cc1C (centres undefined),inactive,inactive,–,inactive,inactive,–,inactive,inactive,inactive,inactive
CCCCCCCCCCCCCCC[C@H](O)[C@@H](N)CO,inactive,inactive,inactive,inactive,–,–,–,–,–,–
Cc1cc(S(=O)(=O)O)ccc1N=Nc1c(O)ccc2ccccc12,inactive,–,–,inactive,inactive,inactive,inactive,inactive,inactive,–
CC(C)c1nnc2ccc(-c3ocnc3-c3cc(F)ccc3F)cn12,inactive,–,–,inactive,inactive,–,inactive,inactive,inactive,–
